Measured values published in PubChem BioAssay.
Activity calls are given as the source filed them.

How the values were obtained:
Albumin (Bos taurus) = Albumin (Bos taurus) (UniProt P02769); test: bovine serum albumin binders on microarray, profiling panel, artefact control for SMM control protein annotation, biochemical, small-molecule microarray, Alexa647 label, 635/667 nm fluorescence (AID 1118); conditions: BSA-A647 binding, fluorescence 635 nm, higher = more signal;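 further: score merges 667 nm emission intensity and signal-to-noise per printed compound spot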
Albumin (Bos taurus), sequence (P02769 whole entry, looked up): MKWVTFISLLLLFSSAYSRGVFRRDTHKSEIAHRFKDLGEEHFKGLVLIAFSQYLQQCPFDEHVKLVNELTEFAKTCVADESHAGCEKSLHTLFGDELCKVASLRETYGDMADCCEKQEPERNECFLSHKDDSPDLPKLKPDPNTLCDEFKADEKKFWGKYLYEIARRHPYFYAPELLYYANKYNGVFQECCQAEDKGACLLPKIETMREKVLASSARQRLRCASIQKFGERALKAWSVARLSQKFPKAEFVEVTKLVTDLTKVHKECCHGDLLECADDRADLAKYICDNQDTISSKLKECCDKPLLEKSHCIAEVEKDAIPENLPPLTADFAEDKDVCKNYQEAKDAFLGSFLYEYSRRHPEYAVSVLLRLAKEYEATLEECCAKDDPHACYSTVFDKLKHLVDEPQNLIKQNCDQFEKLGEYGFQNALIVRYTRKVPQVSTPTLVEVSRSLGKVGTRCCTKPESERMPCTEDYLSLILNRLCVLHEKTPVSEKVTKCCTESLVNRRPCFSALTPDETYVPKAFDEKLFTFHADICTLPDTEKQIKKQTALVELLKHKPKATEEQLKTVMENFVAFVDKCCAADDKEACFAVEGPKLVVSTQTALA

[1] = small-molecule microarray binders of probe aXIP, primary screen, biochemical, NeuroSMM set, 635/667 nm fluorescence (AID 1119); conditions: higher = more signal, called active from +8 up or from −8 down;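 further: probe is the protein aXip251-270 applied at 1 µg/mL to compound-printed slides; binding of probe to printed compounds measured as 667 nm fluorescence plus signal to noise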
[2] = small-molecule binders of probe aNOTCH3, primary screen, biochemical, small-molecule microarray, 635/667 nm fluorescence (AID 1120); conditions: higher = more signal;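 further: probe is a biotin-tagged antibody raised against NOTCH3 rather than NOTCH3 protein; score merges spot fluorescence near 667 nm with spot signal to noise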
[3] = small-molecule binders of probe aNOTCH2, primary screen, biochemical, small-molecule microarray, 635/667 nm fluorescence (AID 1121); conditions: higher = more signal;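 further: score merges feature fluorescence read at 667 nm with its signal to noise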
[4] = target: Carbonic anhydrase 2 (Homo sapiens) (UniProt P00918); test: CAII small-molecule binders, profiling panel, biochemical, small-molecule microarray, Alexa647-labelled CAII (AID 1122); conditions: CAII-A647 binding fluorescence, higher = more signal
[5] = COS7 lysate on small-molecule microarray, probe aHis, 635 nm (AID 1123); conditions: COS7 cell lysate, fluorescence, higher = more signal;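 further: z-score combines 667nm fluorescence intensity with signal-to-noise per printed compound spot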
[6] = compound binding in COS7 lysate, probe aLAP1, primary screen, cell lysate, small-molecule microarray (AID 1124); conditions: probe aLAP1, fluorescence, higher = more signal;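 further: lysate comes from COS7 cells expressing LAP1 and is applied at 0.3 µg/mL; score merges spot fluorescence near 667 nm with signal-to-noise over triplicate slides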
Sam68 (KHDRBS1) = test: Sam68 small-molecule binders, primary screen, biochemical, small-molecule microarray, 635 nm fluorescence (AID 1125); conditions: small-molecule microarray binding, higher = more signal;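 further: score merges 667 nm channel intensity with signal to noise over triplicate slides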
[7] = system: Chordin-like protein 2 (CHRDL2); test: CHRDL2 small-molecule binders, primary screen, biochemical, small-molecule microarray, 635 nm fluorescence (AID 1126); conditions: small-molecule microarray binding, fluorescence 635 nm; higher = more signal;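 further: printed compound slides probed with Chrdl2 protein at 4 µg/mL for 1 h at 4 C; score merges 667 nm emission intensity with signal to noise over three replicate slides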
[8] = target: Concanavalin-A (Canavalia ensiformis) (UniProt P02866); test: ConA small-molecule binders, primary screen, artefact control for SMM control protein annotation, biochemical, small-molecule microarray, Alexa647 label, 635 nm (AID 1127); conditions: ConA-A647 binding fluorescence, higher = more signal;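 further: z combines 667 nm emission intensity with signal-to-noise across three replicate slides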
Concanavalin-A (Canavalia ensiformis), sequence (P02866 whole entry, looked up): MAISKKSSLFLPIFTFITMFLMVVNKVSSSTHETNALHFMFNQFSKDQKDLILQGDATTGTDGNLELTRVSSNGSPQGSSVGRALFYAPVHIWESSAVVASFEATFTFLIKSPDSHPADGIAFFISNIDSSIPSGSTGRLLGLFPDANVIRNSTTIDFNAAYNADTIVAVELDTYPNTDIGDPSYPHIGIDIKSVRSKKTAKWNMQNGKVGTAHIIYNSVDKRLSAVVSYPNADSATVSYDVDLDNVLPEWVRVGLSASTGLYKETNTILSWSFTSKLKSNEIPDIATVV

[9] = anti-His antibody binders, primary screen, artefact control for SMM control protein annotation, biochemical, small-molecule microarray, 635 nm fluorescence (AID 1128); conditions: anti-His Alexa647 antibody binding, higher = more signal;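 further: score merges feature fluorescence with signal-to-noise for each printed compound spot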
[10] = system: Human papillomavirus type 1a E7 protein (residues 1-88); test: HPV1a E7 small-molecule binders, primary screen, biochemical, small-molecule microarray, residues 1-88, 635 nm (AID 1129); conditions: small-molecule microarray binding, fluorescence 635 nm; higher = more signal
[11] = target: Focal adhesion kinase 1 (Homo sapiens) (UniProt Q05397); test: small-molecule microarray binders of FAK, primary screen, biochemical, 635/667 nm fluorescence, BSA, DTT (AID 1130); conditions: PTK2 binding, 635 nm fluorescence, higher = more signal;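 further: composite of spot emission at 667 nm and signal to noise over triplicate slides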
Focal adhesion kinase 1 (Homo sapiens), sequence (Q05397 whole entry, looked up): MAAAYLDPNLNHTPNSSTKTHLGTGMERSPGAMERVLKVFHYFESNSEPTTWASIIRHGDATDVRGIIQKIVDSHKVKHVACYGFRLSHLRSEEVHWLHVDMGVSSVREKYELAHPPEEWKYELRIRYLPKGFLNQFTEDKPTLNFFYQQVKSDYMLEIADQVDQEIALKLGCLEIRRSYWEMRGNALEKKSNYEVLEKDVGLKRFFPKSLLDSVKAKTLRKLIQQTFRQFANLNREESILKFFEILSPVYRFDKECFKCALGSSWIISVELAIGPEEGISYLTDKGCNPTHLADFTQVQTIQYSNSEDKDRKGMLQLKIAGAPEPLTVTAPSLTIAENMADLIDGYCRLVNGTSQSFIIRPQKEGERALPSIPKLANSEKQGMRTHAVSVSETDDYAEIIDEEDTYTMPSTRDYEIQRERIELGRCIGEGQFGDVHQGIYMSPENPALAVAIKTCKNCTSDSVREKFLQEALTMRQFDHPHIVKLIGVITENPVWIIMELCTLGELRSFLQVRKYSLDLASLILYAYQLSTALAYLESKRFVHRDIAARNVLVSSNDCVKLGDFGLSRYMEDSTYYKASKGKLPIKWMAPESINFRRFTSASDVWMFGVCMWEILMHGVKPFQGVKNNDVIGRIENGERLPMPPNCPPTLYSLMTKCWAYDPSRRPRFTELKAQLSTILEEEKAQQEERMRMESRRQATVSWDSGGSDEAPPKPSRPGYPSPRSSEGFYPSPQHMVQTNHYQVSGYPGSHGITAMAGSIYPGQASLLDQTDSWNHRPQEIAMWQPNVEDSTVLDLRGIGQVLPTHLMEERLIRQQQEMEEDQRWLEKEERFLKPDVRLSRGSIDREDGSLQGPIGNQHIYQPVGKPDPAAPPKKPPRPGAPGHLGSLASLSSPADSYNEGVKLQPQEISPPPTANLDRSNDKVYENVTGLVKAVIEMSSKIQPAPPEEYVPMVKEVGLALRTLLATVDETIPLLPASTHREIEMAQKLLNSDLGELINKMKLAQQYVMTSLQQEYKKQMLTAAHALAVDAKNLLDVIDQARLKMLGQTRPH

[12] = system: Fibrinogen (Alexa647-labelled); test: fibrinogen binders on compound microarrays, profiling panel, artefact control for SMM control-protein annotation, biochemical, small-molecule microarray, 635/667 nm fluorescence (AID 1131); conditions: fibrinogen-A647 binding fluorescence, higher = more signal;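 further: z-score merges 667 nm fluorescence with per-spot signal-to-noise over triplicate slides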
[13] = target: Follistatin (Homo sapiens) (UniProt P19883); test: follistatin binders on small-molecule microarrays, primary screen, biochemical, small-molecule microarray, 635/667 nm fluorescence (AID 1132); conditions: FST binding, 635 nm fluorescence, higher = more signal
Follistatin (Homo sapiens), sequence (P19883 whole entry, looked up): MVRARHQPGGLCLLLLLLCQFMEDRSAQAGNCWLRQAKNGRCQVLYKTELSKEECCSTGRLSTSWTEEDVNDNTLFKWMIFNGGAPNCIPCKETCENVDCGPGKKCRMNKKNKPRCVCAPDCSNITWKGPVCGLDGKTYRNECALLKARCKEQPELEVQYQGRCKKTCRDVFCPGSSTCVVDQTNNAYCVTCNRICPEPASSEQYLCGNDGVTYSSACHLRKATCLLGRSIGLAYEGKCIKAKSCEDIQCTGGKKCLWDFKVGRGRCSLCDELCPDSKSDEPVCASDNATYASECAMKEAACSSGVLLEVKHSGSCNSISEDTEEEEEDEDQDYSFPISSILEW

[14] = target: Fibroblast growth factor 2 (Homo sapiens) (UniProt P09038); test: FGF2 binders on small-molecule microarrays, primary screen, biochemical, small-molecule microarray, 635/667 nm fluorescence (AID 1133); conditions: small-molecule microarray binding, FGF2, fluorescence 635/667; higher = more signal
Fibroblast growth factor 2 (Homo sapiens), sequence (P09038 whole entry, looked up): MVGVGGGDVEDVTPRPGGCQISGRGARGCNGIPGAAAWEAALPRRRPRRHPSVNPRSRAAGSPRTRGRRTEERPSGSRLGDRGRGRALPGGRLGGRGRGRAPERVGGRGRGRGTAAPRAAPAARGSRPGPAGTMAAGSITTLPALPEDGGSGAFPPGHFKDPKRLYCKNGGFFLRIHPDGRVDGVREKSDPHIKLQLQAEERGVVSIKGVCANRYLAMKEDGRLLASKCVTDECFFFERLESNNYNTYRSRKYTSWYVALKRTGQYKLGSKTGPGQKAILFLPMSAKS

[15] = mitochondrial membrane potential change in A549 cells, profiling panel, cell-based, JC-1 fluorescence, basal, 24 h, 100 nL (AID 1138); conditions: higher = more signal;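 further: A549 lung adenocarcinoma cells under basal conditions with no added stimulus; test concentration not given here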
Lefty1 = Lefty1 binders on small-molecule microarrays, primary screen, biochemical, small-molecule microarray, 635/667 nm fluorescence (AID 1139); conditions: small-molecule microarray binding, fluorescence 635/667; higher = more signal
[16] = system: wheat germ agglutinin (Triticum aestivum), Alexa647-labelled; test: wheat germ agglutinin binders on compound microarrays, profiling panel, artefact control for SMM control-protein annotation, biochemical, small-molecule microarray, 635/667 nm fluorescence (AID 1140); conditions: WGA-A647 binding, 635 nm fluorescence, higher = more signal;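 further: score merges 667 nm feature emission with signal to noise over triplicate slides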
[17] = target: Luciferin 4-monooxygenase (Photinus pyralis) (UniProt P08659); test: firefly luciferase enzyme inhibitors, primary screen, biochemical, luminescence, purified enzyme, 2006 set (AID 1141); conditions: SteadyGlo luminescence, 30 min, higher = more signal, called active from +8 up or from −8 down;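 further: cell-free assay with purified firefly luciferase at 100 ng per well in PBS; test concentration not given here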
Luciferin 4-monooxygenase (Photinus pyralis), sequence (P08659 whole entry, looked up): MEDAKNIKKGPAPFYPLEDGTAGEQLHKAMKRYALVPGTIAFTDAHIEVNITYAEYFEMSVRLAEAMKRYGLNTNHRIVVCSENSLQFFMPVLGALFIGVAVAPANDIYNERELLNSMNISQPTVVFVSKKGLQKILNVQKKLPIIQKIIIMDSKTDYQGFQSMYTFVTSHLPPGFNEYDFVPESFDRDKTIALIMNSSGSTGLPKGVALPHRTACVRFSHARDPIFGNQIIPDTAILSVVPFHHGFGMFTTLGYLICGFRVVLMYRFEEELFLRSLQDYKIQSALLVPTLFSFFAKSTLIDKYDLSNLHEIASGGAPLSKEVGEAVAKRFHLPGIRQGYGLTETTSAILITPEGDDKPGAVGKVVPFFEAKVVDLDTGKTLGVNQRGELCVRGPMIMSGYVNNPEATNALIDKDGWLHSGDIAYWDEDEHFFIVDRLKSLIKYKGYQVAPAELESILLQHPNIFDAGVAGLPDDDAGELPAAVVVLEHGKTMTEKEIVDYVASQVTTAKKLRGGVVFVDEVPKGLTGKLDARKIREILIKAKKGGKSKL

| SMILES | composite z-score (Albumin (Bos taurus)) | composite Z-score [1] | composite z-score [2] | composite z-score [3] | composite z-score [4] | composite z-score [5] | composite z-score [6] | composite z-score (Sam68 (KHDRBS1)) | composite z-score [7] | composite z-score [8] | composite z-score [9] | composite z-score [10] | composite z-score [11] | composite z-score [12] | composite z-score [13] | composite z-score [14] | z-score [15] | composite z-score (Lefty1) | composite z-score [16] | z-score [17] |
| --- | --- | --- | --- | --- | --- | --- | --- | --- | --- | --- | --- | --- | --- | --- | --- | --- | --- | --- | --- | --- |
| C=CC[C@@H]1C=C[C@H](ON=C[C@@H](C)[C@H](OCc2ccccc2)C(C)C)[C@@H](CO)O1 | 0.744 | -0.315 (inactive) | -0.276 | -0.221 | -0.115 | 0.502 | 0.103 | 0.0186 | 0.157 | -0.817 | -0.304 | -0.324 | -0.472 | -1.67 | -0.386 | -0.178 | -0.922 | 0.521 | -0.0625 | 0.888 (inactive) |
| CCOC(=O)CCN1C(=O)[C@H]2[C@H]3[C@H](O)[C@H](O)CC(=NOCC(C)C)[C@H]3CC[C@H]2C1=O | 0.345 | 0.636 (inactive) | -0.0377 | -0.14 | -0.278 | 0.163 | 0.528 | -0.353 | 0.433 | 0.0589 | -0.0537 | -0.204 | -0.0454 | 0.416 | -0.143 | -0.0435 | 0.46 | -0.0892 | 0.293 | -0.562 (inactive) |
| O=C1C[C@@H](O)[C@@H](O)[C@@H]2[C@@H]3C(=O)N(C[C@@H]4CCCO4)C(=O)[C@@H]3CC[C@H]12 | 0.225 | -0.472 (inactive) | 0.0197 | -0.203 | 0.0413 | 0.157 | -0.117 | 0.354 | 0.72 | 0.186 | 0.284 | 0.569 | -0.266 | 0.684 | 0.236 | 0.538 | 0.991 | 0.548 | 0.085 | -0.635 (inactive) |
| O=C(NN=C1C[C@@H](O)[C@@H](O)[C@@H]2[C@@H]3C(=O)N(C4CCCCC4)C(=O)[C@@H]3CC[C@H]12)OCc1ccccc1 | 0.885 | -0.229 (inactive) | 0.273 | 0.179 | 0.0928 | 0.206 | 0.947 | -0.337 | 0.209 | -0.465 | -0.156 | -0.387 | -0.132 | -0.195 | -0.516 | -0.443 | 0.293 | -0.422 | 0.505 | -0.0704 (inactive) |
| COc1ccc(O[C@H]2C=C[C@@H](c3ccccc3)O[C@@H]2COC(=O)CCC(C)=NO[C@@H]2O[C@H](COC(C)=O)[C@@H](OC(C)=O)[C@H](OC(C)=O)[C@H]2OC(C)=O)cc1 | 0.303 | -0.211 (inactive) | 0.0322 | -0.211 | -0.0481 | 0.752 | 0.0839 | 1.32 | 0.786 | 0.544 | 0.487 | 0.795 | -0.234 | 0.708 | 0.293 | 0.641 | -0.388 | 0.742 | 0.262 | 1.16 (inactive) |
| CON=C[C@@H](C)[C@H](OCc1ccccc1)C(C)C | -0.784 | -0.47 (inactive) | -0.0647 | -0.162 | -0.269 | -0.606 | -0.0291 | -0.295 | 0.54 | -0.413 | -0.032 | -1.2 | 0.119 | -0.734 | 0.359 | 0.211 | -1.1 | 0.347 | -0.195 | 0.592 (inactive) |
